The results in this text go back to PubChem BioAssay (NCI).

This is part of a sample that, as a whole, favours compounds with a hit. Of some 83,000 tested, about 20% had one in any assay.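 Compound tested at a single concentration for 48 hours in 96-well plates; a percent growth value below 10 was scored as active.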 A number with no mark means an inactive call. The source made the active and inactive calls.

Common to all, as to assay: NCI-60 one-dose screen, 48 h (100 = growth as untreated, 0 = no growth, -100 = all killed)
What all share (details): 10 µM unless noted

The subject of test [1] is SK-MEL-2 melanoma.
Test [2] has as its system EKVX NSCLC.
For test [3], the system named is SN12C renal.
Test [4] relates to UO-31 renal.
For test [5], the system named is TK-10 renal.
The test system of test [6] is ACHN renal.
The subject of test [7] is CAKI-1 renal.
The subject of test [8] is A498 renal.
The subject of test [9] is CCRF-CEM leukemia.
Test [10] deals with MOLT-4 leukemia.

Take `N=C(N)c1ccc(S(N)(=O)=O)cc1`: the growth is 99.9% in test [1]; 96.2% in test [2]; 94.5% in test [3]; 72.6% in test [4]; 96.6% in [5]; 108% in test [6]. Besides, the growth in [7] is 92.5%; in [8] it was 92%; in test [9], 107%; in [10] it was 102%.
Consider `O=C(/C=C/c1ccc2ccccc2c1)Nc1ncc(Cc2ccccc2)s1`, for which the growth in test [1] was 98.1%; in [2] it was 71.4%; in test [3], 43.9%; in test [4], 43.5%; in [5], 22.6%; in test [6], 6.83% (active). Moreover, the growth is 45.1% in [7], 86.2% in test [8], 49.2% in test [9] and 65.8% in test [10].
As to `C=C(C)[C@@H]1CC[C@]2(c3nnc(-c4ccncc4)o3)CC[C@]3(C)[C@H](CC[C@@H]4[C@@]5(C)CCC(=O)NC(C)(C)[C@@H]5CC[C@]43C)[C@@H]12`, the growth in test [1] was 111%; in test [2], 95.1%; in test [3], 91.8%; in [4], 76.6%; in test [5], 143%; in test [6] it was 98.7%. In addition, the growth in [7] was 51.1%; in test [8], 99.3%; in test [9] it was 95%; in test [10] it was 85.6%.
`COc1ccc(-c2cc(-c3c(C)oc4cc5occc5c(OC)c4c3=O)nc(N)c2C#N)cc1OC`: the growth in [1] was 60.7%; in [2], 92.8%; in test [3] it was 77.6%; in [4], 45.2%; in test [5] it was 77.1%; in [6], 65.6%. Also, the growth was 38.9% in test [7], 23.7% in [8], 43.8% in test [9] and 30.9% in test [10].
For the compound `CCN1CCN(C(=O)[C@]23CCC(C)(C)C[C@@H]2C2=CC[C@@H]4[C@@]5(C)C/C(=C/c6cccnc6)C(=O)C(C)(C)[C@@H]5CC[C@@]4(C)[C@]2(C)CC3)CC1`, the growth is 41.9% in test [1]; 25.4% in test [2]; 29.5% in test [3]; 33.3% in test [4]; 52.4% in [5]; 33.4% in test [6]. Further, the growth in [7] is 31.5%; in test [8], 45.1%; in test [9] it was 33.4%; in test [10], 4.16% (active).
For `COc1ccc(-c2nc(Nc3ccc(-c4nc5ccccc5[nH]4)cc3)nc(N3CCOCC3)n2)cc1`, the growth is -19.2% (active) in [1]; 7.91% (active) in test [2]; 40.8% in test [3]; -43.5% (active) in test [4]; 43.9% in [5]; 9% (active) in [6]. In addition, the growth in test [7] was -56.6% (active); in test [8] it was -32.1% (active); in test [9], -1.84% (active); in test [10], 1.78% (active).
As for `CC(=O)O[C@H]1CC[C@]2(C)[C@H]3CC=C4[C@@H]5[C@H](C)[C@@H](C)CC[C@]5(C(=O)NCCNCCNCCN)CC[C@@]4(C)[C@]3(C)CC[C@H]2C1(C)C`, the growth was 105% in test [1]; 72.6% in test [2]; 78.3% in test [3]; 63.5% in test [4]; 101% in [5]; 91.5% in test [6]. Also, the growth in test [7] was 55.8%; in test [8], 95.4%; in test [9], 62.1%; in test [10], 49.9%.
With `O=S(=O)(NCCCNc1cc(-c2cn(-c3ccccc3)nc2-c2cccc(O)c2)ccn1)c1ccc(F)cc1`, the growth was 44.7% in [1]; 51.2% in test [2]; 47.3% in [3]; 21.9% in test [4]; 50.6% in [5]; 32.8% in [6]. Moreover, the growth in test [7] was 41.4%; in [8], 34.3%; in test [9] it was 19.4%; in test [10], 18.8%.
As for `COC(=O)CNc1nc(N(C)O)nc(N(C)O)n1`, the growth in test [1] is 113%; in test [2], 48.2%; in test [3], 49.8%; in [4], 35.6%; in test [5], 49.6%; in test [6], 23.8%. In addition, the growth was 34.1% in test [7], 34.5% in test [8], 15.5% in test [9] and 25.9% in [10].
Consider `CN(C)c1cccc2[nH]c(-c3[nH]ncc3Nc3ccnc(N)n3)nc12`, for which the growth was -60.4% (active) in [1]; -17% (active) in test [2]; -7.45% (active) in test [3]; -9.8% (active) in [4]; -30.1% (active) in test [5]; -1.92% (active) in [6]. Further, the growth in [7] was -45.9% (active); in test [8] it was -79.4% (active); in test [9] it was 1.73% (active); in test [10], 1.65% (active).
Take `O=S(=O)(NCCNc1cc(-c2cn(-c3ccccc3)nc2-c2cccc(O)c2)ccn1)c1ccc(F)cc1`: the growth in test [1] was 22.2%; in [2] it was 56.1%; in test [3], 44.2%; in [4], 20.1%; in test [5], 46.2%; in test [6], 27.3%. Also, the growth in test [7] was 37.1%; in test [8], 36.2%; in [9], 5.95% (active); in test [10] it was 4.37% (active).
On to `COC(=O)[C@]12CC[C@@H](C)[C@H](C)[C@@H]1C1=CC(=O)[C@@H]3[C@@]4(C)C[C@@H](OC(C)=O)[C@H](OC(C)=O)[C@@](C)(COC(C)=O)[C@@H]4C(=O)C[C@@]3(C)[C@]1(C)CC2`, for which the growth in [1] is 75.6%; in [2], 57.8%; in test [3], 57.1%; in test [4], 42.5%; in [5] it was 74%; in test [6], 31.8%. Besides, the growth in [7] was 30.5%; in [8] it was 53%; in [9], 17%; in test [10], 4.9% (active).
In the case of `C=C(C)[C@@H]1CC[C@]2(C)CC[C@]3(C)[C@H](CC[C@@H]4[C@@]5(C)CCCNC(C)(C)[C@@H]5CC[C@]43C)[C@@H]12`, the growth in [1] was 119%; in [2], 103%; in [3], 82.1%; in [4] it was 88.2%; in test [5] it was 142%; in test [6], 95.5%. Also, the growth in test [7] is 75.3%; in test [8] it was 79.7%; in test [9], 52%; in test [10], 46.6%.
